Laboratory results: PubChem BioAssay AID1159580 (chemical genetic matrix, 2015)
Values joined by “and” are separate entries in the source; they are usually repeats but may differ in a detail not shown here. Equal entries are not always repeated. Among all 5,500 compounds or so, about 2,000 (36%) were called active. Roughly 18% stayed inconclusive and do not appear here. Rule as the data show it: active = normalized growth mostly below about 0.91 (no sharp cut-off); inconclusive = no clear call, values can overlap the other calls; inactive = mostly above about 0.92. The list shows a part of the results.

Test: chemical genetic growth profiling, strain panel (AID 1159580);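 also: tested at 20 µM; growth read once vehicle control cultures reached saturation at 30 °C; 1 = growth at the plate median or of vehicle wells; lower values mean less growth of the strain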
Settings: S. cerevisiae deletion strains, growth OD

Measured: normalized growth

C[C@H]1[C@H](C)CC[C@]2(CO)CC[C@]3(C)C(=CCC4[C@@]5(C)CC[C@H](O)C(C)(C)C5CC[C@]43C)[C@H]12 (some centres not stated)
inactive: locus YAL021C, strain ccr4, hits give low values 1.02 | locus YAL026C, strain drs2, hits give low values 0.981 | locus YAL030W, strain snc1, hits give low values 0.997 | locus YBL061C, strain skt5, hits give low values 0.994 | locus YBR009C, strain hhf1, hits give low values 1.01 | locus YBR021W, strain FUR4, hits give low values 1.01 | locus YBR023C, strain chs3, hits give low values 0.995 | locus YBR171W, strain sec66, hits give low values 0.989 | locus YBR229C, strain ROT2, hits give low values 1.02 | locus YBR231C, strain swc5, hits give low values 0.996 | locus YBR279W, strain paf1, hits give low values 0.991 | locus YCL011C, strain gbp2, hits give low values 0.994 | locus YCL016C, strain dcc1, hits give low values 1.01 | locus YCL029C, strain bik1, hits give low values 1.06 | locus YCL061C, strain MRC1, hits give low values 1 | locus YCL069W, strain vba3, hits give low values 0.998 | locus YCR088W, strain abp1, hits give low values 0.995 | locus YDL005C, strain med2, hits give low values 0.986 | locus YDL035C, strain GPR1, hits give low values 0.994 | locus YDL040C, strain nat1, hits give low values 0.996 | locus YDL074C, strain BRE1, hits give low values 1.03 | locus YDL101C, strain DUN1, hits give low values 1.02 | locus YDL134C, strain PPH21, hits give low values 0.999 | locus YDL185W, strain tfp1, hits give low values 1.03 | locus YDL192W, strain arf1, hits give low values 1.04 | locus YDR001C, strain nth1, hits give low values 1 | locus YDR069C, strain doa4, hits give low values 0.988 | locus YDR101C, strain arx1, hits give low values 1.01 | locus YDR137W, strain rgp1, hits give low values 0.996 | locus YDR159W, strain sac3, hits give low values 1.01 | locus YDR162C, strain NBP2, hits give low values 1.01 | locus YDR195W, strain ref2 0.992 | locus YDR297W, strain sur2, hits give low values 1.01 | locus YDR318W, strain mcm21, hits give low values 1.02 | locus YDR334W, strain swr1, hits give low values 0.992 | locus YDR335W, strain msn5, hits give low values 0.999 | locus YDR388W, hits give low values 1.02 | locus YDR392W, strain spt3, hits give low values 1.03 | locus YDR502C, strain sam2, hits give low values 0.998 | locus YEL003W, strain gim4, hits give low values 1 | locus YEL037C, strain rad23, hits give low values 0.981 | locus YEL061C, strain CIN8 (second series), hits give low values 0.972 | locus YEL061C, strain CIN8, hits give low values 1.01 | locus YER015W, strain faa2, hits give low values 1 | locus YER016W, strain bim1, hits give low values 0.988 | locus YER110C, hits give low values 1.03 | locus YER111C, strain swi4, hits give low values 1.01 | locus YER155C, strain BEM2 (second series), hits give low values 0.995 | locus YER155C, strain BEM2, hits give low values 1.02 | locus YER167W, strain BCK2, hits give low values 0.994 | locus YFR010W, strain ubp6, hits give low values 0.987 | locus YGL078C, strain dbp3, hits give low values 1.01 | locus YGL086W, strain mad1, hits give low values 1.01 | locus YGL167C, strain pmr1, hits give low values 0.996 | locus YGL173C, strain kem1, hits give low values 1 | locus YGL227W, strain vid30, hits give low values 0.999 | locus YGL240W, strain doc1, hits give low values 0.975 | locus YGL248W, strain PDE1, hits give low values 1.01 | locus YGL253W, strain hxk2, hits give low values 0.995 | locus YGR135W, strain pre9, hits give low values 1.01 | locus YGR252W, strain gcn5, hits give low values 1.02 | locus YHR013C, strain ard1, hits give low values 0.982 | locus YHR027C, strain rpn1, hits give low values 1 | locus YHR030C, strain SLT2, hits give low values 1.01 and 1.03 | locus YHR079C, strain IRE1 (second series), hits give low values 1.02 | locus YHR079C, strain IRE1, hits give low values 1.04 | locus YHR094C, strain hxt1, hits give low values 1.03 | locus YHR129C, strain ARP1, hits give low values 1.02 | locus YHR142W, strain chs7, hits give low values 1.01 | locus YHR200W, strain rpn10, hits give low values 1.01 | locus YIL066C, strain RNR3, hits give low values 1.01 | locus YIL073C, strain SPO22, hits give low values 1.05 | locus YIL125W, strain kgd1, hits give low values 1.03 | locus YIR030C, strain dcg1, hits give low values 1.02 | locus YJL092W, strain hpr5, hits give low values 0.995 | locus YJL095W, strain BCK1 (second series), hits give low values 1.01 | locus YJL095W, strain BCK1, hits give low values 1.02 and 0.984 | locus YJL115W, strain asf1, hits give low values 0.991 | locus YJL129C, strain trk1, hits give low values 1 | locus YJL134W, strain LCB3, hits give low values 1.01 | locus YJL154C, strain vps35, hits give low values 0.986 | locus YJL164C, strain tpk1, hits give low values 1.01 | locus YJL166W, strain qcr8, hits give low values 0.994 | locus YJL168C, strain set2, hits give low values 1.02 | locus YJL187C, strain SWE1 (second series), hits give low values 1.02 | locus YJR043C, strain POL32, hits give low values 1 | locus YJR066W, strain TOR1, hits give low values 0.997
